Hits are enriched below; roughly 19% of the tested compounds scored in any of these assays.
TDP1 cell CPT = growth inhibition of DT40 Tdp1-/-;hTDP1 cells with camptothecin (screen for TDP1 inhibitors). 420,000 compounds, 12% hits. Potency, µM (titrated, usually from 46.2 µM), actives largely listed as inhibitors. chicken DT40 Tdp1-/-;hTDP1 cells + 20 nM CPT, ATP luminescence, 48 h. AID 686979; also: nearly all actives have a fitted effect of over 55% in size
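Cell growth measured by CellTiter-Glo luminescence after a minimum 48 h, 37 C compound exposure with 20 nM CPT in Tdp1-knockout DT40 cells stably expressing hTDP1, seeded 400/well; qHTS titration format.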
Chronic BCR inh = chronic active BCR signaling inhibition. ABC-DLBCL IkBa-CBG/CBR reporter, luminescence ratio, 4 h. Potency, µM (top dose mostly 46.1 µM), most hits filed as inhibitors. 340,000 compounds, 0.05% hits; active = well fitted inhibition curve with a large enough effect in the signal ratio, with a control signal flat, not every such curve was filed as active; inconclusive = small, poorly fitted or top-dose-only effect, or effect the other way, or a change in a side signal; the % refers to the signal ratio
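TMD8 human ABC-DLBCL cells with doxycycline-inducible IκBα–green luciferase fusion and unfused red luciferase, in 0.5% FBS medium; compounds up to 46 uM, 4 h at 37C. Green/red luminescence ratio, filter-overlap corrected, fitted to concentration-response curves.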
IL1B secr inh = inflammasome signaling inhibition, IL-1 beta readout; activity change, % at 57.5 µM; AID 743279; THP-1 LPS/ATP IL-1B secretion, AlphaLISA, 16 h; hits give low values; 360,000 compounds, 4.7% hits; in the data active = activity change below about -50%; inconclusive = mostly about -30% to -49%
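Secreted IL-1B measured by AlphaLISA bead assay after 16 h compound exposure of THP-1 cells; compounds (final up to 57.5 uM) added 1 h before LPS (250 ng/mL) and ATP (1.25 mM) stimulation; lower signal means less secretion.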
SW480 rerep = DNA re-replication induction in SW480 cells | SW480 DNA re-replication, Hoechst DNA content imaging, 48 h | Potency, µM (series often up to 46.1 µM), most hits filed as activators | 340,000 compounds, 1.8% hits | AID 624297; also: nearly all actives have a fitted effect of over 55% in size
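Readout is total intensity of Hoechst-stained nuclei, excited at 405 nm and collected at 500-530 nm. Compound treatment lasted 48 hr at 37 C in 5% CO2 before staining.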
TDP1 cell noCPT = qHTS for Inhibitors of human tyrosyl-DNA phosphodiesterase 1 (TDP1): qHTS in cells in absence of CPT | Potency, µM (titrated, usually from 46.2 µM), usual class: inhibitors | DT40 Tdp1-/- hTDP1 cells, no CPT, ATP luminescence, 48 h | 420,000 compounds, 15% hits; also: nearly all actives have a fitted effect of over 55% in size
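Seeded 400 DT40-hTDP1 cells/well (vehicle DMSO, no 20 nM CPT); pinned compounds; ≥48 hr at 37 °C; CellTiter-Glo luminescence as viability measure.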
MCF10A rereplic = inducers of DNA re-replication in MCF 10A breast cells. MCF 10A DNA re-replication, Hoechst nuclear intensity, 48 h. Potency, µM (highest dose often 46.1 µM), usual class: activators. 350,000 compounds, 2.9% hits. AID 624296; also: nearly all actives have a fitted effect of over 50% in size
A number is an active result; i = inactive; ? = inconclusive; nt = no result shown; [ ] = remark or other dose. Unless noted, calls follow the shape of the dose curve; as a rule, active = well fitted curve in the direction sought with a large enough effect; inconclusive = small, poorly fitted or top-dose-only effect, or another doubt; inactive = no such curve, though single readings can be large; an effect the other way counts as inactive or inconclusive.

SMILES | TDP1 cell CPT | Chronic BCR inh | IL1B secr inh | SW480 rerep | TDP1 cell noCPT | MCF10A rereplic
CN(CCCC(=O)N1CCN(c2ncccn2)CC1)S(=O)(=O)c1ccc(F)cc1 | i | i | i | i | ? | i
CCN(CC)S(=O)(=O)c1cccc(C(=O)N[C@H](C(=O)Nc2nc3ccccc3s2)C(C)C)c1 | ? | ? | i | i | 15µM | i
COc1cc2c(cc1OC)CN(CC(=O)Nc1ccccc1C(=O)NC1CC1)CC2 | i | i | i | i | i | i
CCOc1cc(CNCCO)cc(Br)c1OCc1ccc(Cl)cc1 | 25.9µM | ? | i | ? | ? | ?
Nc1nc2cc3c(cc2cc1C(=O)NCc1ccc(F)cc1)OCO3 | 16µM | nt | i | nt | 4.1µM | nt
O=C(O)CC/C(=N\NC(=O)c1ccccc1Br)c1ccccc1 | i | ? | i | i | i | i
COC(=O)C[C@H]1C[C@H]2c3cc(NS(=O)(=O)c4ccc(OC)cc4)ccc3O[C@H]2[C@H](CO)O1 | ? | nt | i | nt | ? | nt
COc1ccc(C(C)(C)C)cc1NC(=O)c1cccc(S(=O)(=O)N2CCN(C(C)=O)CC2)c1 | i | i | i | i | ? | i
CC(/C=C/c1ccccc1)=N\NC(=S)NC(C)C | 10µM | ? | i | i | 10µM | i
CCOC(=O)c1cnc2c(C)cc(C)cc2c1NCCN1CCOCC1 | 18µM | nt | nt | nt | 16µM | nt
CC(C)N(Cc1nccn1C)C(=O)c1cc(COc2cccc(C(F)(F)F)c2)on1 | 16µM | i | i | i | 13µM | i
CC(=O)c1cn(CC(=O)Nc2ccc(C)cc2C)c2ccccc12 | 5.2µM | i | i | i | 5.8µM | i
C[C@H]1CN(CCc2ccccc2)C(=O)[C@@H]1CC(=O)NCc1ccccc1 | ? | i | i | i | ? | i
COCCn1c(CN2CCN(c3cccc(Cl)c3)CC2)nc2c1c(=O)n(C)c(=O)n2C | 8.2µM | ? | i | i | 13µM | i
CN(C)c1ccc(/C=C(\C#N)c2ccccc2)cc1 | 2.6µM | ? | i | 3.7µM | 2.6µM | 3.7µM
CC(Oc1ccccc1Cl)C(=O)Nc1ccc(S(=O)(=O)N2CCN(C)CC2)cc1 (configuration not stated) | ? | nt | -55 | ? | ? | ?
S=C1SCN(CCc2ccccc2)CN1CCc1ccccc1 | ? | nt | i | nt | 18µM | nt
Cc1cccc(C)c1N1CCN(S(=O)(=O)c2ccc(F)cc2)CC1 | ? | i | i | i | 16µM | ?
Cc1ccc2oc(-c3ccccc3)c(C(=O)O)c(=O)c2c1 | ? | i | i | i | 23µM | ?
Cc1ccccc1Oc1nc2c(C)cccn2c(=O)c1/C=C(\C#N)C(=O)Nc1c(C)n(C)n(-c2ccccc2)c1=O | 20.6µM | ? | ? | ? | 20.6µM | 20.6µM
CN(CC(=O)Nc1ccccc1Cl)C(=O)C1CCN(C(=O)c2ccc(F)cc2)CC1 | i | i | i | i | i | i
COc1ccccc1CNC(=O)CSc1nc(=O)[nH]c2c1CCCC2 | i | ? | nt | nt | i | nt
O=C(CN1CCN(CC(=O)Nc2ccccc2Cl)CC1)Nc1ccc(F)c(F)c1 | ? | i | i | ? | 23.1µM | i
CC(C)Cn1c(=O)c(C(=O)Nc2cnccn2)c(O)c2ccccc21 | ? | i | i | i | 26µM | i
Cc1cc(-c2cc(F)cc3c2OC(CNC(=O)[C@@H]2CCC(=O)N2)C3)ccc1F (some centres not stated) | i[9.04 µM] | nt | nt | nt | i | nt
SMILES | TDP1 cell CPT | Chronic BCR inh | IL1B secr inh | SW480 rerep | TDP1 cell noCPT | MCF10A rereplic
COc1ccc(-c2ccnc3nc(N4CCN(c5ccccc5)CC4)nn23)cc1 | ? | i | i | i | 20.6µM | ?
CCOc1cc(N2CCOCC2)c(OCC)cc1NC(=O)c1nc2nc(C)cc(C)n2n1 | ? | i | i | i | 23µM | i
Cc1ccc(-c2nc(-c3cccs3)c(-c3cccs3)[nH]2)cc1 | 15µM | nt | nt | nt | 12µM | nt
CC(C)c1ccc(NC(=O)COc2ccc(F)cc2C(=O)c2cnn(-c3ccccc3)c2)cc1 | ? | ? | i | i | 13µM | i
O=C(NCCc1c[nH]c2ccccc12)c1cccc(S(=O)(=O)Nc2ccccc2Cl)c1 | i | i | i | i | ? | i
CC(=O)Nc1ccc(NC2=C/C(=N/S(=O)(=O)c3cccs3)c3ccccc3C2=O)cc1 | 13µM | ? | -95.2 | 4.11µM | 10.3µM | 8.2µM
CCCCNC(=O)c1nc(-c2cccnc2OC)oc1-c1ccc(Cl)cc1 | 16µM | nt | i | nt | 23µM | nt
CCc1nc(SCC(=O)Nc2ccccc2C)n[nH]1 | i | i | i | ? | i | i
COc1cc(NC(=O)c2cc3ccccc3cc2O)c(OC)cc1Cl | 15µM | ? | ? | i | 10µM | ?
O=S1(=O)NC(=NCc2ccco2)c2ccccc21 | i | i | i | i | i | i
COCc1cc(C)nc(SCc2ccc(Br)cc2)c1C#N | i | nt | i | ? | ? | i
O=C(Nc1ccn(CCCNCc2ccc3c(c2)OCO3)c(=O)n1)OCc1ccccc1 | i | nt | i | i | ? | i
Cc1cc2oc(=O)cc(-c3ccccc3)c2c(C)c1-c1ccc(F)c(Cl)c1 | ? | i | i | i | i | i
CC(C)(C)c1ccc(C(=O)C2CCCN(C(=O)c3ccccn3)C2)cc1 (configuration not stated) | 9.2µM | ? | i | ? | ? | i
O=C(CNc1cccc(S(=O)(=O)N2CCCC2)c1)Nc1cccc(C(F)(F)F)c1 | 10µM | i | i | i | 12µM | i
CC(C)COc1ccc(C(=O)Nc2ccc(N3CCOCC3)cc2N2CCOCC2)cc1 | 18µM | i | i | i | 16µM | i
Cc1ccc(NC(=O)Cn2nnc(-c3ccccc3NC(=O)c3cccs3)n2)cc1 | 0.65µM | ? | i | 3.7µM | 0.82µM | 6.5µM
O=C(Nc1ccc(Cl)cc1Cl)c1cc(S(=O)(=O)N2CCN(c3ccccc3F)CC2)ccc1F | 9.2µM | i | nt | nt | 8.2µM | nt
OC(c1nc2ccccc2[nH]1)C(O)c1nc2ccccc2[nH]1 (configuration not stated) | i | i | i | i | i | i
Cc1ccc(-c2n[nH]c(=S)n2/N=C/c2c(C)nn(-c3ccccc3)c2C)cc1 | ? | ? | i | ? | 16µM | ?
COc1ccccc1CNS(=O)(=O)c1ccc(F)c(C(=O)Nc2cc(Cl)ccc2OC)c1 | ? | i | nt | nt | ? | nt

Screening results from PubChem.
